The source of these data is PubChem BioAssay (NCATS).

Assay [1] concerns the target Cytochrome P450 1A2 (Homo sapiens) (UniProt P05177). Description: p450-cyp1a2 (AID 410; calls by dose curve; also: potency is read from the fitted curve at half-maximal effect). The method, boiled down: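 Read-out is luminescence from luciferin produced by CYP1A2 demethylation of Luciferin-ME (100uM, at Km). Detection reagent stopped the 60 min NADPH-dependent reaction; signals were normalized to 57 uM furafylline.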
Assay [2] deals with Glucocorticoid receptor (Homo sapiens) (UniProt P04150). Description: GR-GFP Redistribution (AID 450;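 active = compounds whose dose series gives a full or clear partial fitted curve of increased nuclear translocation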; also: potency is read from the fitted curve at half-maximal effect). Particulars: U2OS GR-GFP nuclear translocation, laser cytometry, 2 h.
For assay [3] the target is unchanged. As to the kind of experiment: GR-EFC Redistribution (AID 451; calls by dose curve; also: potency is read from the fitted curve at half-maximal effect). Particulars: CHO-K1 GR-EFC translocation, beta-gal luminescence, 2 h. Put shortly:
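Translocation of GR-ED fusion to nuclear EA restores b-gal, read by luminescence after 1 h room-temperature detection. Engineered CHO-K1 biosensor cells, 1,000/well, exposed 2 h at 37 C to titrations up to 46 uM final.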

Assay [4] addresses Cytochrome P450 3A4 (Homo sapiens) (UniProt P08684). Description: qHTS Assay for Activators of Cytochrome P450 3A4 (AID 885). Also: nearly all actives have a fitted effect of over 65% in size. The method, boiled down:
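Activators are scored by enhanced luminescence from CYP3A4 conversion of luciferin-PPXE (25uM, equal to KM) to luciferin, after 60 min at RT with an NADPH-regenerating system.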
A general note: In qHTS, concentration-response curves come from the screen itself.

The target of assay [5] is Ubiquitin carboxyl-terminal hydrolase 1 (Homo sapiens) (UniProt O94782). As to the kind of experiment: Inhibitors of USP1/UAF1: Pilot qHTS (AID 504865). Also: nearly all actives have a fitted effect of over 35% in size. Also: potency is read from the fitted curve at half-maximal effect. The method, boiled down: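 USP1/UAF1 complex (1nM) preincubated with compound 15 min at room temperature, then Ub-Rho substrate (150nM final) added. Fluorescence read kinetically at 480/540 nm, 6 reads every 60 seconds. Buffer: 50mM HEPES pH 7.8, 0.5mM EDTA, 0.1 mg/ml BSA, 1mM TCEP, 0.01% Tween-20.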

The target of assay [6] is DNA dC->dU-editing enzyme APOBEC-3G (Homo sapiens) (UniProt Q9HC16). As to the kind of experiment: qHTS for inhibitors of Vif-A3G interactions: Validation (AID 588379). Also: 0% is about no effect. The method, boiled down:
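Yellow fluorescence (Ex 488, Em 500-530) of Vif-coexpressing HeLa A3G-eYFP cells, scanned by Acumen cytometer, reports blocked A3G degradation. Cells plated at 700/well overnight at 37 deg C before compound addition, then a further overnight compound incubation at 37 deg C.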

The test system of assay [7] is Zika virus NS2B-NS3 protease. As to the kind of experiment: Primary screen GU AMC qHTS for Zika virus inhibitors (AID 1347154).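 Also: 0% = no-inhibitor control and -100% = no-enzyme control; nearly all actives have a fitted effect of over 70% in size.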 Put shortly:
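Fluorogenic AMC-substrate cleavage by noncovalent NS2B-NS3 protease complex (25 nM, pH 8.0 Tris buffer with Tween 20) followed for 15 minutes at room temperature (~20% conversion). Percent inhibition from ex340/em450 signal change, fitted by 4-parameter Hill equation.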

A short description of assay [8]: Primary qHTS for small molecule stabilizers of the endoplasmic reticulum resident proteome: Secreted ER Calcium Modulated Protein (SERCaMP) assay (AID 1508630). Also: % is scaled to controls: 0 for no effect and ±100 for the full control effect. Put shortly:
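The SH-SY5Y reporter protocol was run at 3 concentrations up to 38.3 uM (primary) or 11 concentrations (follow-up): 16 h compound, 100 nM thapsigargin for 4 h, then extracellular luciferase luminescence.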

Assay [9] is described as follows: qHTS Assay for Lipid Storage Modulators (AID 1519; calls by dose curve). Particulars: Drosophila S3 cells, BODIPY lipid droplet/cell ratio, laser cytometry, cells loaded with oleic acid; for activity change, negative = inhibition: at 57.5 µM (top of the series). The method, boiled down:
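Cells seeded at 5,000 per well were treated with compounds over a concentration series and loaded with oleic acid (400 uM, as added). Lipid droplet fluorescence (488 nm excitation, 500-530 nm channel) was read by laser-scanning cytometry and normalized to 20 uM Triacsin C.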

The target in assay [10] is Cytochrome P450 2C9 (Homo sapiens) (UniProt P11712). As to the kind of experiment: qHTS Assay for Inhibitors and Substrates of Cytochrome P450 2C9 (AID 883). Also: potency is read from the fitted curve at half-maximal effect; nearly all actives have a fitted effect of over 60% in size. The method, boiled down:
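Inhibition of CYP2C9 is scored as loss of luminescence, with 57uM sulphaphenazole defining 100% inhibition. Substrate Luciferin-H is used at 100uM, equal to its KM; enzyme at 10nM in 25mM KPO4, 60 min at 37C with NADPH regeneration.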

Assay [11] addresses Cytochrome P450 2D6 (Homo sapiens) (UniProt P10635). As to the kind of experiment: qHTS Assay for Inhibitors and Substrates of Cytochrome P450 2D6 (AID 891). Also: nearly all actives have a fitted effect of over 60% in size. Also: potency is read from the fitted curve at half-maximal effect. Put shortly:
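Luminescent read-out of luciferin formed by 5 nM human CYP2D6 demethylating 30 uM Luciferin-ME EGE (Km level) over 60 min at room temperature after NADPH regeneration addition. Data normalized to full inhibition by 1.43 uM quinidine.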

The target in assay [12] is Cytochrome P450 2C19 (Homo sapiens) (UniProt P33261). As to the kind of experiment: qHTS Assay for Inhibitors and Substrates of Cytochrome P450 2C19 (AID 899). Also: nearly all actives have a fitted effect of over 60% in size. Also: potency is read from the fitted curve at half-maximal effect. The method, boiled down:
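5nM enzyme + 10uM Luciferin-H EGE (=KM), 50mM KPO4; cpd pin-transferred, 10 min 37C; NADPH regen, 60 min 37C; stopped w/ luciferin detection reagent, 20 min; luminescence. Normalized to 57uM ketoconazole (AC100).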

Assay [13] has as its target Mitogen-activated protein kinase 10 (Mus musculus) (UniProt Q61831). Description: JNK3 AlphaScreen Assay (AID 530; active = well fitted curve in either direction with a large enough effect, not every such curve was filed as active;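 also: kinase came from lysate of stimulated human HepG2 cells; signal reports phosphorylation of biotinylated GST-cJun 1-79 at Ser73 with 10 µM ATP; % is scaled to controls: 0 for no effect and ±100 for the full control effect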). The method, boiled down: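 Kinase buffer: 20 mM Tris-HCl pH 7.6, 10 mM MgCl2, 1 mM DTT, 0.1 mM Na3VO4, 0.01% Tween-20; ATP 10 uM. Substrate biotin-GST-cJun(1-79), enzyme from activated HepG2 lysates. Detection by Ser73 phospho-antibody AlphaScreen.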
The target of assay [14] is 3',5'-cyclic-AMP phosphodiesterase 4B (Homo sapiens) (UniProt Q07343). Description: qHTS Assay for Inhibitors of PDE-IV (AID 607; active = well fitted activation curve with a large enough effect in the main read-out, with a control signal flat, not every such curve was filed as active; also: % of control where 0% means no effect). The method, boiled down:
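The readout is membrane depolarisation from a cAMP-sensing CNG channel, detected with a potential dye at ex 535/em 590. Cells were HEK293-derived (endogenous PDE-IV) at 1000 cells/well, titrated up to 22.9 uM final.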

Assay [15] is described as follows: AP1 Signaling Pathway (AID 357; active = well fitted curve in either direction with a large enough effect, not every such curve was filed as active;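 also: ME-180 reporter cells stimulated with EGF at its EC50 level; % is scaled to controls: 0 for no effect and ±100 for the full control effect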). The following applies: ME-180 AP-1-bla reporter, EGF-induced, beta-lactamase ratio, 5 h. The method, boiled down:
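AP-1-bla ME-180 cells, Opti-MEM + 0.5% dialyzed FBS, plated overnight 37 °C. Cpd titration + EC50 EGF, 5 h 37 °C. CCF4 2.5 h RT; ex 405, em 460/530 ratio → %activity, AC50.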

Assay [16] can be described thus: NFAT Signaling Pathway (AID 444; active = well fitted curve in either direction with a large enough effect, not every such curve was filed as active;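 also: carbachol stimulus at about its EC50 of 1 µM final; % is scaled to controls: 0 for no effect and ±100 for the full control effect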). The following applies: Jurkat NFAT-bla M1, carbachol, beta-lactamase ratio, 5 h. Put shortly: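 Read-out: CCF4 FRET ratio (460 nm/530 nm) after 1 h RT dye loading, used for %activity and AC50 from titration series. Cells: Jurkat NFAT-β-lactamase/M1 line, treated with compound plus 1 uM carbachol for 5 h, 37 °C.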
Assay [17] has as its target Cytochrome P450 3A4 (Homo sapiens) (UniProt P08684). Description: qHTS Assay for Inhibitors and Substrates of Cytochrome P450 3A4 (AID 884). Also: nearly all actives have a fitted effect of over 50% in size. Also: potency is read from the fitted curve at half-maximal effect. The method, boiled down: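 Luminescent readout of luciferin produced by CYP3A4 (20 nM) dealkylation of Luciferin-PPXE, 25 uM (its KM). NADPH-driven reaction ran 60 min at RT after 10 min compound preincubation; data scaled to 57 uM ketoconazole as 100% inhibition.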

Assay [18] in a line: Stat Signaling Pathway (AID 446; active = well fitted curve in either direction with a large enough effect, not every such curve was filed as active). The following applies: ME-180 (cervical carcinoma) SIE beta-lactamase reporter, IL-6 stimulated, 5 h. The method, boiled down:
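Emission at 460 and 530 nm (excitation 405 nm) reports SIE-controlled beta-lactamase in ME-180 cells. Cells received compound with 40 pM IL-6 for 5 hrs at 37 C; data scaled between 300 pM IL-6 and 125 nM JAK-inhibitor controls.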

Assay [19] deals with Guanine nucleotide-binding protein G(i) subunit alpha-1 (Homo sapiens) (UniProt P63096). Description: qHTS Assay for Inhibitors of RGS12 GoLoco Motif Activity (Green Fluorophore) (AID 879).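 Also: 0% = labeled peptide with Gαi1 and full inhibition = labeled peptide alone without protein; negative values mean loss of peptide binding seen as reduced polarization.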 The method, boiled down: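 A drop in FITC polarization marked displacement of the FITC-tagged RGS12 GoLoco peptide (10 nM) from Gαi1 (50 nM). Compounds were incubated 10 min at room temperature in Tris pH 7.5 buffer containing 150 mM NaCl, 0.1 mM GDP and 0.05% NP40; unlabeled peptide titration served as control.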

For assay [20], the target named is Pyruvate kinase (Leishmania mexicana) (UniProt Q27686). Description: qHTS Validation Assay for Inhibitors of Leishmania Mexicana Pyruvate Kinase (AID 945).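 Also: 0% = DMSO only neutral control wells.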 The method, boiled down:
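Pyruvate kinase activity of E451W LmPYK (0.2 nM) was followed as ATP output after 1 h at room temperature with 0.5 mM PEP and 0.1 mM ADP, detected by PKLight luminescence.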

Where [21] appears, read: measured here: cell count channel max response.
Setting [22] is: measured here: lipid channel max response.

Where “and” joins values, the source holds several entries; their conditions need not be identical. Identical values can stand only once. Inconclusive results are not listed. Calls of active or inactive are those of the source. Unless noted, calls follow the shape of the dose curve; as a rule, active = well fitted curve in the direction sought with a large enough effect; inconclusive = small, poorly fitted or top-dose-only effect, or another doubt; inactive = no such curve, though single readings can be large; an effect the other way counts as inactive or inconclusive.

Cytochrome P450 3A4 (Homo sapiens), sequence (P08684 whole entry, looked up): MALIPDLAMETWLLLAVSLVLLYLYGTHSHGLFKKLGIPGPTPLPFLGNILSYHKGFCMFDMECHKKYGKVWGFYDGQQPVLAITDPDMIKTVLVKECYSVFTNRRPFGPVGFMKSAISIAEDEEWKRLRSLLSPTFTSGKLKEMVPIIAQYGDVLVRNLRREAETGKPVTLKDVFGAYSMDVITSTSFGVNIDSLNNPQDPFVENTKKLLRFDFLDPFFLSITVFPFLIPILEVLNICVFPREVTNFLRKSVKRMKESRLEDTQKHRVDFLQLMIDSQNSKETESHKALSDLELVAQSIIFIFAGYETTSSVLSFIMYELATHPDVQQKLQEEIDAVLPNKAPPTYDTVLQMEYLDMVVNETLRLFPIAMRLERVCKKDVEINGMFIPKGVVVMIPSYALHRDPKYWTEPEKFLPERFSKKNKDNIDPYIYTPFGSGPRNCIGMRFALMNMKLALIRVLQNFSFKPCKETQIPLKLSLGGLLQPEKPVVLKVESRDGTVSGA
Ubiquitin carboxyl-terminal hydrolase 1 (Homo sapiens), sequence (O94782 whole entry, looked up): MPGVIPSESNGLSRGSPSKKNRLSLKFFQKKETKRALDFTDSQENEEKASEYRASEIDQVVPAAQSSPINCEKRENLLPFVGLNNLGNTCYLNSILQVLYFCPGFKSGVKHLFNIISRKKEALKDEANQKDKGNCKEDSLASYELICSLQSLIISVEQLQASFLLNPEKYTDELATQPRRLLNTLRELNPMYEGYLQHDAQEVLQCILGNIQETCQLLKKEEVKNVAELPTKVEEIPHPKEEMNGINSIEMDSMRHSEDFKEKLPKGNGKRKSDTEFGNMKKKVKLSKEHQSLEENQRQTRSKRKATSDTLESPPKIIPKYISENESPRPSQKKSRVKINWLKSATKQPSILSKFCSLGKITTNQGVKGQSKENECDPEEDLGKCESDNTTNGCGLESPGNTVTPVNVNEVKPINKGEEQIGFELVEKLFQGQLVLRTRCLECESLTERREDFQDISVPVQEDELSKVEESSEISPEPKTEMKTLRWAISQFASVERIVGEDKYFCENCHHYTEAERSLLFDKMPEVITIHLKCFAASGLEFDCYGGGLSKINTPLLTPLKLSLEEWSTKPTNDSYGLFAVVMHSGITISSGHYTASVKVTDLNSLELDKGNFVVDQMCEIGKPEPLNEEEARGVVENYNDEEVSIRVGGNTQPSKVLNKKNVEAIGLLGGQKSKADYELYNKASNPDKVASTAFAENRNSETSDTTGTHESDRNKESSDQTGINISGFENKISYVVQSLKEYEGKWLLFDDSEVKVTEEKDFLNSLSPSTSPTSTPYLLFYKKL
Glucocorticoid receptor (Homo sapiens), sequence (P04150 whole entry, looked up): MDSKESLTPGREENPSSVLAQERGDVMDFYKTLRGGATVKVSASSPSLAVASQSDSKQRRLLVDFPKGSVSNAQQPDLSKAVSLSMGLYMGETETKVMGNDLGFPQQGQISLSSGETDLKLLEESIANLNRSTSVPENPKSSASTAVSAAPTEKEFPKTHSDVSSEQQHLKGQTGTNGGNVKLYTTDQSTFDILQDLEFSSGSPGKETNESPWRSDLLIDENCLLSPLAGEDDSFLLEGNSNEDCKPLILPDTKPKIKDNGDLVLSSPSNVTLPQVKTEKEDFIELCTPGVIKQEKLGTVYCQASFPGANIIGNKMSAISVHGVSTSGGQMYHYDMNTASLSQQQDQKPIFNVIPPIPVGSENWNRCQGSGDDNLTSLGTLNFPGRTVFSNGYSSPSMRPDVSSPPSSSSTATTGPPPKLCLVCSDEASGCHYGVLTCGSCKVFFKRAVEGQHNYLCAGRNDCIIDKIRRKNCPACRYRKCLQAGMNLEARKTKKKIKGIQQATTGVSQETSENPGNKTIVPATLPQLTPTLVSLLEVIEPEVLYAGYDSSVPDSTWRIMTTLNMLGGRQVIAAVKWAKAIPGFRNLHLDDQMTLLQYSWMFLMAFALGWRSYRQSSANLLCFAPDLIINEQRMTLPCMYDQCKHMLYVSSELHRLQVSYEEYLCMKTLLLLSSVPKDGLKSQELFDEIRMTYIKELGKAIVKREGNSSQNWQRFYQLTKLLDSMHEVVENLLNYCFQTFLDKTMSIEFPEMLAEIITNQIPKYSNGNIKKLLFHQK
Cytochrome P450 1A2 (Homo sapiens), sequence (P05177 whole entry, looked up): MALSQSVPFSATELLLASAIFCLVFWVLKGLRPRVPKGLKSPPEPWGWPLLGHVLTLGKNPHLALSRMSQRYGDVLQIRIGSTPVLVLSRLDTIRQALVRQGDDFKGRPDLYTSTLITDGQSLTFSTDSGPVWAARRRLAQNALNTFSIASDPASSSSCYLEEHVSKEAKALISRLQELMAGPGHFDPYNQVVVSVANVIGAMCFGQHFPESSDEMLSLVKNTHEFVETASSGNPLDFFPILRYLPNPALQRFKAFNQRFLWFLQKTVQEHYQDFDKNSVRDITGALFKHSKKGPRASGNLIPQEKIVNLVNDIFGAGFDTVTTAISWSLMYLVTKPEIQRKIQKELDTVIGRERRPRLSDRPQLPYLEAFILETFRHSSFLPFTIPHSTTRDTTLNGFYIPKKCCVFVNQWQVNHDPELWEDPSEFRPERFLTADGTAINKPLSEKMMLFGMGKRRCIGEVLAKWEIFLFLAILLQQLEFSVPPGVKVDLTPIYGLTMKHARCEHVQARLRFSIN
DNA dC->dU-editing enzyme APOBEC-3G (Homo sapiens), sequence (Q9HC16 whole entry, looked up): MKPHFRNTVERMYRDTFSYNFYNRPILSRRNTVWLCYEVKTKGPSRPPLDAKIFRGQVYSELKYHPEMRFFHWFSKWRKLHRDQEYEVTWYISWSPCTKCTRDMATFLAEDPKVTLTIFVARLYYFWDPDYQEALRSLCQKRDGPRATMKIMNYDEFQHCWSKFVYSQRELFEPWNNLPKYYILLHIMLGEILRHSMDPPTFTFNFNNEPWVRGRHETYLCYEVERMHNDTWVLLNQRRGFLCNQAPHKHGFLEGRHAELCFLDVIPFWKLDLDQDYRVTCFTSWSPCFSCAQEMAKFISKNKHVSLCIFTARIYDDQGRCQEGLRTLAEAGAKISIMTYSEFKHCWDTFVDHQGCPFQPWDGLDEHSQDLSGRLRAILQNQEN
Cytochrome P450 2C9 (Homo sapiens), sequence (P11712 whole entry, looked up): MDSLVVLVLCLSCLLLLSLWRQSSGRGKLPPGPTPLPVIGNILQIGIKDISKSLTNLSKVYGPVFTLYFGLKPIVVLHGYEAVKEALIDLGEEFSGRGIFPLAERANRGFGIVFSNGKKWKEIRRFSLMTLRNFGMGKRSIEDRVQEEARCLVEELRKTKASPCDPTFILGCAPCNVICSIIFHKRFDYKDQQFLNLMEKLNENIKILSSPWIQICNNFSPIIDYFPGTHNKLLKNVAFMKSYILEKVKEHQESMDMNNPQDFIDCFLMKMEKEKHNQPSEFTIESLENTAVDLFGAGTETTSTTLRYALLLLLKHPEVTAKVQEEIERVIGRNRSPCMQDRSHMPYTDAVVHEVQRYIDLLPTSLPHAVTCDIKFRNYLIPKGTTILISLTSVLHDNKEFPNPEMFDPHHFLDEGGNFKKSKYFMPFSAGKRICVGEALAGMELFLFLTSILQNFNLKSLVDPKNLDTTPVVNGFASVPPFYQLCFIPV
3',5'-cyclic-AMP phosphodiesterase 4B (Homo sapiens), sequence (Q07343 whole entry, looked up): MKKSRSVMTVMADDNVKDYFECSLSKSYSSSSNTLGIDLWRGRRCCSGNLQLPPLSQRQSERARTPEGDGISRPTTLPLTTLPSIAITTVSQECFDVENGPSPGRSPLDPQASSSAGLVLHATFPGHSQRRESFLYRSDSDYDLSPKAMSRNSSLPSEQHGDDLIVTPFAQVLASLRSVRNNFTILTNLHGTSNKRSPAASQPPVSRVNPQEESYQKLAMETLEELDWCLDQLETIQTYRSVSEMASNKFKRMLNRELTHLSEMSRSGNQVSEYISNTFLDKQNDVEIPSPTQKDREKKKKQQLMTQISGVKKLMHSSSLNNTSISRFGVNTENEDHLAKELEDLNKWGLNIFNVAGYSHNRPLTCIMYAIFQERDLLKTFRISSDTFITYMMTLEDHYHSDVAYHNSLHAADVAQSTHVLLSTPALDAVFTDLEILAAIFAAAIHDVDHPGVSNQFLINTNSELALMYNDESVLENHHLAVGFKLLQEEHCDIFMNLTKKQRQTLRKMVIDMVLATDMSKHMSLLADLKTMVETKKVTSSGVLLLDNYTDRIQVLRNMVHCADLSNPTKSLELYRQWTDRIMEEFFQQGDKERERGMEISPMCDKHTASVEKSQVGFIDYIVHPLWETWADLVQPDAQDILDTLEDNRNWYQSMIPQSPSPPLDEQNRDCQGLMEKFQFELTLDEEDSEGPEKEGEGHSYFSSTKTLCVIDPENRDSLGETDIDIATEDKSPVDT
Cytochrome P450 2C19 (Homo sapiens), sequence (P33261 whole entry, looked up): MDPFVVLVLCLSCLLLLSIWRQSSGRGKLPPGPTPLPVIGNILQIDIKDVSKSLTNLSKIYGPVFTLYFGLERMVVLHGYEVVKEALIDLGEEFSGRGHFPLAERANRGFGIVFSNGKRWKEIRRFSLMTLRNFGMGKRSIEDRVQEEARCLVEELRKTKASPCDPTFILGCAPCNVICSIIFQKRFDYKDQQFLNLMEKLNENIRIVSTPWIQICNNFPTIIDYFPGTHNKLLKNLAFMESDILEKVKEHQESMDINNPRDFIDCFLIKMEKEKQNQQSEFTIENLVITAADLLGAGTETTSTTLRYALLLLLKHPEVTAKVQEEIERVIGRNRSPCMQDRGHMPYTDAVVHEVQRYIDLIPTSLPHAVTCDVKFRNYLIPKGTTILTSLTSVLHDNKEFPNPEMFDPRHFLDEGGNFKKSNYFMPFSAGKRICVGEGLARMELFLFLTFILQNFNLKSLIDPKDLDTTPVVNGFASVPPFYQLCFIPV

`Cc1sc(N)c(C(=O)c2cccc(C(F)(F)F)c2)c1C`: the Potency in assay [1] is 15.8 µM (active); in assay [2], > 46 µM (inactive); in assay [3] it was > 46 µM (inactive); in assay [5] it was 50.1 µM (active). The Potency entry in assay [4], in assay [6], in assay [7] and in [8] was “inactive” in each case.

Consider `CCOC(=O)C(CCc1ccccc1)NC1CCc2ccccc2N(CC(=O)O)C1=O` (configuration not stated), for which, in assay [9], the activity change, negative = inhibition was 1.93% (inactive). For the same molecule, the values for the max response in assay [9] (setting [21]) and in [9] (setting [22]) were 11.8% and 17.9%, respectively. For the same molecule, the Potency entry in assay [5], in assay [7] and in assay [8] was “inactive” throughout.

On to `COC(=O)C1=C(C)NC(C)=C([N+](=O)[O-])[C@@H]1c1ccccc1C(F)(F)F`, for which the Potency was 39.8 µM (active) in assay [1]; > 46 µM (inactive) in assay [3]; 0.158 µM (active) in assay [10]; 6.31 µM (active) in [11]; 0.126 µM (active) in assay [12]. Moreover, the Potency result in [4], in [6], in assay [7] and in [8] was “inactive” each time.

For the molecule `N[C@@H](CCCP(=O)(O)O)C(=O)O`, the Potency in assay [2] and in assay [3] was > 46 µM (inactive) throughout. For the same molecule, the Potency result in [13], in assay [14], in assay [6], in assay [7] and in assay [8] was “inactive” in each case. Moreover, the activity change, negative = inhibition in assay [9] was -1.39% (inactive). In addition, the max response amounted to 15.6% in [9] (setting [21]) and 17.3% in [9] (setting [22]).

For `Cc1ccc(-c2nn(C(C)(C)C)c3ncnc(N)c23)cc1`, the Potency entry in assay [7] and in assay [8] was “inactive” in each case.

In the case of `CCCCCC#CCC#CCC#CCC#CCCCC(=O)O`, the results for the activity change, negative = inhibition in assay [15] (at 17.2 µM (top of the series)) and in assay [16] (at 17.2 µM (top of the series)) were -11.4% (inactive) and -2.11% (inactive), respectively. Besides, the Potency in assay [2] is > 20.6 µM (inactive). The Potency result in assay [7] and in assay [8] was “inactive” in each case.

On to `Fc1ccc(-c2nc3n(c2-c2ccncc2)CCS3)cc1`, for which the Potency in assay [17] is 15.8 µM (active). In addition, the Potency result in assay [4], in [7] and in [8] was “inactive” throughout.

`CC(C)=CCC/C(C)=C/CC/C(C)=C/CO`: the Potency entry in assay [17], in assay [4], in assay [5], in assay [6], in assay [7] and in assay [8] was “inactive” in each case.

Consider `CC/C=C\C/C=C\C/C=C\C/C=C\C/C=C\CCCCCC(=O)O`, for which the figures for the activity change, negative = inhibition in assay [7] and in assay [8] were -1.57% [at 6.83 µM] (inactive) and -17.3% [at 3.88 µM] (inactive), respectively.

With `COc1ccc2c(c1)c(CC(=O)N1CCOCC1)c(C)n2C(=O)c1ccc(Cl)cc1`, the activity change, negative = inhibition in assay [15] (at 38 µM (top of the series)) is -8.4% (inactive); in assay [16] (at 38 µM (top of the series)), 2.03% (inactive). Moreover, the Potency in assay [1] was 12.6 µM (active) and 25.1 µM (active); in assay [2], > 46 µM (inactive); in [3] it was > 46 µM (inactive); in assay [10] it was 39.8 µM (active); in [17] it was 5.01 µM (active). Also, the activity, negative = inhibition in assay [18] (at 38 µM (top of the series)) is -6.17% (inactive). In addition, the Potency result in assay [13], in assay [14], in assay [4], in assay [11], in assay [12] and in [20] was “inactive” in each case. Further, the Potency entry in [6], in assay [7] and in [8] was “inactive” in each case. For the same molecule, the call in assay [19] was inactive.

Take `CC(=O)[C@H]1[C@H](C#N)C[C@H]2[C@@H]3CC=C4C[C@@H](O)CC[C@]4(C)[C@H]3CC[C@@]21C`: the activity change, negative = inhibition in assay [15] (at 17.2 µM (top of the series)) was 5.31% (inactive); in assay [16] (at 17.2 µM (top of the series)) it was 9.39% (inactive). Moreover, the activity, negative = inhibition in [18] (at 17.2 µM (top of the series)) is 2.76% (inactive). In addition, in assay [2], the Potency is > 20.6 µM (inactive). The Potency result in assay [7] and in assay [8] was “inactive” throughout.

Consider `C[C@H]1C=C2C=C[C@H](C)[C@H](CC[C@@H]3C[C@@H](O)CC(=O)O3)[C@H]2[C@@H](OC(=O)[C@@H](C)CCO)C1`, for which the Potency in assay [3] is > 46 µM (inactive). For the same molecule, the Potency entry in assay [13], in [4], in assay [6], in assay [7] and in assay [8] was “inactive” throughout.
